Source: PubChem
Most compounds without a hit are left out; they make up all but 19% or so of the library.
DT40 TDP1 CPT = DT40-hTDP1 cell growth loss with CPT; 420,000 tested, 12% active; Potency, µM (titrated, usually from 46.2 µM), for inactives: at the highest dose activity change, negative = growth inhibition, actives largely listed as inhibitors; chicken DT40 Tdp1-/-;hTDP1 cells + 20 nM CPT, ATP luminescence, 48 h; further: nearly all actives have a fitted effect of over 55% in size
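Cell growth measured by CellTiter-Glo luminescence after a minimum 48 h, 37 C compound exposure with 20 nM CPT in Tdp1-knockout DT40 cells stably expressing hTDP1, seeded 400/well; qHTS titration format.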
HT1080-NT tox = kills 2HG-producing HT-1080-NT fibrosarcoma cells. 360,000 tested, 1.6% active. Potency, µM (doses to about 46.1 µM), inactives show top-dose activity, negative = less viability, hits mostly cytotoxic. AID 686970. HT-1080-NT fibrosarcoma viability, CellTiter-Glo ATP luminescence, 48 h;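 further: NT is the 2HG producing partner of a matched IDH1 knockdown line; 0% = DMSO-treated cells and -100% = media-only wells without cells; nearly all actives have a fitted effect of over 55% in size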
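Luminescent CellTiter-Glo readout after 48 hours of compound exposure at 37 degrees C defined viability of HT-1080-NT cells. Activity was normalized to DMSO wells and cell-free media wells; concentration-response curves were fitted and assigned curve classes.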
HT1080 IDH1KD tx = kills HT-1080 cells with IDH1 knockdown. HT-1080 IDH1 knockdown viability, ATP luminescence, 48 h. Potency, µM (titrated, usually from 46.1 µM), without a hit: at the highest dose activity, negative = toxicity, actives largely listed as cytotoxic. 360,000 tested, 2% active. AID 686971;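 further: 0% = DMSO wells and -100% = cell-free medium wells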
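HT-1080-IDH1KD cells (IDH1 knocked down), 750/well in RPMI with 5% FBS, treated with compound 48 h at 37 degrees C. Viability by CellTiter-Glo luminescence, normalised to DMSO and no-cell wells; concentration-response curves classed.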
KB-3-1 cytotox = kills parental KB-3-1 adenocarcinoma cells | KB-3-1 viability, CellTiter-Glo ATP luminescence, 72 h | Potency, µM (highest dose often 46.1 µM), usual class: cytotoxic | 400,000 tested, 1.4% active; further: nearly all actives have a fitted effect of over 60% in size
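Viability of parental KB-3-1 cells, measured by CellTiter-Glo luminescence, followed a 72 h incubation at 37 °C with pinned compounds in phenol-red-free DMEM containing 10% FBS.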
KB-V1 MDR tox = kills drug-selected multidrug resistant KB-V1 cells; KB-V1 MDR cells viability, CellTiter-Glo, 72 h; Potency, µM (top dose mostly 46.1 µM), most hits filed as cytotoxic; 400,000 tested, 3.4% active; AID 1347076; further: nearly all actives have a fitted effect of over 60% in size
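Potencies derive from concentration-effect curves fitted to normalized luminescence (CellTiter-Glo) of KB-V1 cells treated for 72 h at 37 degrees C in phenol-red-free DMEM containing 10% FBS.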
DT40 TDP1 no CPT = qHTS for Inhibitors of human tyrosyl-DNA phosphodiesterase 1 (TDP1): qHTS in cells in absence of CPT; DT40 Tdp1-/- hTDP1 cells, no CPT, ATP luminescence, 48 h; Potency, µM (series often up to 46.2 µM), for inactives: at the top dose activity change, negative = growth inhibition, hits mostly inhibitors; 420,000 tested, 15% active; further: nearly all actives have a fitted effect of over 55% in size
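DT40 Tdp1-/-;hTDP1 cells, no CPT (DMSO vehicle only), 400 cells/well; compounds pin-transferred; ≥48 hr, 37 °C; CellTiter-Glo 30 min RT dark, luminescence read.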
* = called active by the depositor; i = inactive; ? = inconclusive; nt = no result shown; ! = not confirmed by another sample. The call rests on the fitted dose curve; in most records, active means well fitted curve in the direction sought with a large enough effect; inconclusive means small, poorly fitted or top-dose-only effect, or another doubt; inactive means no such curve, though single readings can be large; an effect the other way counts as inactive or inconclusive. Unless noted, on the % scale 0 is the no-effect control and ±100 the full control effect; potency means the concentration at half of the fitted maximal effect.

SMILES | DT40 TDP1 CPT | HT1080-NT tox | HT1080 IDH1KD tx | KB-3-1 cytotox | KB-V1 MDR tox | DT40 TDP1 no CPT
c1ccc2c3c([nH]c2c1)CCNC3 | -17% | -1% | 4% | i | i | -19%
CN(C(=O)CSc1nc2ccc(NC(=O)c3ccco3)cc2s1)c1ccccc1 | 18µM* | nt | nt | i | i | 23µM*
CCOc1ccc(NS(=O)(=O)c2cc(NC(=O)CCC(=O)c3cccs3)ccc2Cl)cc1 | 29µM* | -25% | ? | i | i | ?
O=C(NN=C1CCCC1)c1n[nH]c2c1CCC2 | 1% | 2.6µM* | 3.7µM* | ? | ? | 8%
COC(=O)C1=C(C)N=C2SC(C#N)=C(N)N2C1c1ccc(OC)cc1 (stereo unspecified) | -21% | -21% | -23% | i | i | -30%
CC(C)OCCCNc1nc(-c2ccccc2)nc2ccccc12 | ? | -7% | -25% | i | i | 15µM*
Cc1ccc(-c2ocnc2C(=O)N2CCOCC2)cc1 | -1% | -1% | 0% | i | i | -3%
CC(=O)c1cccc(NC(=O)c2cc(C)nc3c2c(C)nn3-c2cccc(Cl)c2C)c1 | ? | nt | nt | i | i | 18µM*
Cc1cccc(C)c1NC(=O)C(c1ccccc1)N1CCC(Cc2ccccc2)CC1 (stereo unspecified) | 9.2µM* | 23% | 8% | i | i | 9.2µM*
Cc1cc([N+](=O)[O-])nn1CCCC(=O)Nc1cc(Oc2ccccc2)cc([N+](=O)[O-])c1 | 16µM* | -3% | -1% | i | i | 21µM*
COc1ccc(CC(N)c2csc(NC(=O)c3cc(C(C)(C)C)nn3Cc3ccccc3)n2)cc1 (stereo unspecified) | 5.8µM* | 21µM* | 21µM* | ? | ? | 4.6µM*
Cc1cc(C)c(S(=O)(=O)N2CCN(C(=O)N(C)C)CC2)c(C)c1 | ? | -2% | -2% | i | i | ?
Cc1cn2c(=O)c(S(=O)(=O)N3CCN(c4cc(Cl)ccc4C)CC3)c(C)nc2s1 | 2% | nt | nt | i | i | -2%
Cc1c(C(=O)N2CCN(C(c3ccccc3)c3ccccc3)CC2)oc2ccccc12 | 16µM* | -12% | -14% | i | i | ?
CC1(C(=O)NS(=O)(=O)c2ccc(Cl)cc2)CCN1C(=O)CCC1CCCC1 (stereo unspecified) | 5% | 15% | 15% | i | i | 25%
COc1cccc2sc(N3CCN(C(=O)c4ccc([N+](=O)[O-])o4)CC3)nc12 | 21µM* | -25% | -2% | ? | ? | 18µM*
O=C(O)c1ccc(CN2C(=O)CSC2=S)cc1 | 18µM* | -1% | 3% | ? | i | 18µM*
CCc1ccc(CN(Cc2cccnc2)C(=O)/C=C/c2ccc(OC)cc2)cc1 | -55% | ? | ? | i | ? | 15µM*
O=C(NNc1c(Cl)cccc1Cl)c1sc2ccccc2c1Cl | 9% | -25% | ? | nt | nt | -24%
COc1cc(OC)cc(C(=O)N2CC(=O)Nc3ccccc32)c1 | 1.5µM* | ? | ? | ? | 2.3µM* | 1.3µM*
FC(F)(F)c1cc(CN2CC[C@@]3(CCCNC3)C2)cc(C(F)(F)F)c1 | ? | nt | nt | nt | nt | 15µM*
O=C(NNC(=O)c1cc2ccccc2cc1O)c1cccs1 | 23µM* | -10% | -18% | i | i | ?
C=C1CCC(O)C2(C)CCC3C(C)C(=O)OC3C12O (stereo unspecified) | 31% | 6% | 5% | i | i | 21%
O=C(CN1CCN(C/C=C/c2ccccc2)CC1)Nc1cc([N+](=O)[O-])ccc1Cl | ? | -9% | -2% | ? | 23µM* | 26µM*
COc1ccc(C(=O)N2CCN(C(=O)c3ccco3)CC2)cc1 | 1% | 5% | 7% | i | i | 0%
SMILES | DT40 TDP1 CPT | HT1080-NT tox | HT1080 IDH1KD tx | KB-3-1 cytotox | KB-V1 MDR tox | DT40 TDP1 no CPT
O=c1c2ccc([N+](=O)[O-])cc2ncn1CCOc1cccc(Br)c1 | ? | -20% | -5% | i | ? | 10µM*
CN1C(=O)C(O)(CC(=O)/C=C/c2ccco2)c2cc(Br)ccc21 (stereo unspecified) | 6.5µM* | -18% | -14% | ? | i | 4.1µM*
CC(C)N(C(=O)CSc1nnnn1C1CCCC1)C(C)C | -2% | 5% | 3% | i | 13µM* | -26%
COc1cccc(-c2cc3nc(NCCN4CCCC4)n(C)c(=O)c3s2)c1 | ? | ? | ? | i | i | 23µM*
COc1c(C)cc(C(O)c2ncc(-c3ccc(Cl)cc3)[nH]2)cc1C (stereo unspecified) | ? | ? | ? | i | i | ?
CCC(=O)N1CCC1(C)C(=O)Nc1cccc2cccnc12 (stereo unspecified) | 1% | 11% | 1% | i | i | -16%
O=C(CN(c1cccc(C(F)(F)F)c1)S(=O)(=O)c1ccc(Cl)c([N+](=O)[O-])c1)NCc1ccccc1Cl | 16µM* | -20% | 3% | i | i | 16µM*
CS(=O)(=O)N(Cc1ccccc1Cl)c1ccc(C(=O)N2CCCC2)cc1 | -1% | 6% | 2% | i | i | -16%
O=C(CN1CCOCC1)N/N=C/c1cc2ccccc2nc1Cl | ? | 4% | 11% | i | i | ?
Cc1cccn2c(=O)c(C(=O)NC3CCCCC3)c(O)nc12 | 18µM* | 5% | 0% | ? | ? | 18µM*
CCC(C)N1CCC2(CC1)N=c1c(c3c4c5c(C)c(O)c3c(O)c1=NC(=O)C(C)=CC=C[C@H](C)[C@H](O)[C@@H](C)[C@@H](O)[C@@H](C)[C@H](OC(C)=O)[C@H](C)[C@@H](OC)C=CO[C@@](C)(O5)C4=O)N2 (stereo partly specified) | 13µM* | -13% | -14% | i | i | 18µM*
Cc1ccc(-c2ccc(CN3C(CC(C)C)C(=O)N(Cc4cn(Cc5ccco5)nn4)CCS3(=O)=O)cc2)cc1 (stereo unspecified) | 4% | -25% | -15% | i | i | ?
CCCCC1=CC2=CC(=O)C(C)(OC(=O)CC)C(=O)C2=CN1C(CO)CO (stereo unspecified) | 5% | 10% | 15% | i | i | 2%
